# High-throughput results as filed in PubChem.
# The list is not random: actives were taken first. Their share in the collection is about 2.5%.
# KLF5 inh – kruppel-like factor 5 inhibition; DLD-1 KLF5 promoter-luciferase reporter, luminescence; inhibition, % at 5 µM; hit rate 0.23% among 290,000;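 active = inhibition above a per-plate limit of that plate's mean compound inhibition plus 3 SD, cut at about 60% in these data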;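 also: 0% = DMSO wells and 100% = LY294002 at 200 µM; higher means less KLF5 promoter-driven luciferase light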
# 697 NFkB inh – lowers PMA/ionomycin-induced NF-kB signal in 697 B cells; 697 B-cell NF-kB luciferase reporter, 16 h; inhibition, % at 4 µM; hit rate 0.33% among 330,000; AID 435022; in the data active = inhibition above about 35%
# TMEM16A act – activates or potentiates the mouse TMEM16A chloride channel. HEK293 TMEM16A/YFP-H148Q/I152L, iodide quench fluorescence; active compounds read low. B-score at 10 µM. hit rate 0.3% among 340,000. AID 623877;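 active = fluorescence-ratio B-score plate-corrected deviation score at least 3 library SD below zero, with starting fluorescence score within 5 deviations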;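 also: channel opened by trigger with iodide after compound preincubation; score built on the fluorescence ratio of max minus min over baseline; more negative score means more quench and so TMEM16A activation or potentiation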
# aSyn UTR inh – MLPCN primary screen, SNCA 5' untranslated region | alpha-synuclein 5'UTR reporter, inhibitor activity | inhibition, % (tested at 7.5 µM) | hit rate 0.82% among 300,000; in the data active = inhibition above about 60%;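 also: H4 neuroglioblastoma cells stably carrying SNCA 5'UTR luciferase fusion; 0% = DMSO wells and 100% = positive control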
# Jurkat NFkB inh – inhibitors of the PMA/ionomycin-induced NF-kB reporter in Jurkat cells. inhibition, % at 4 µM. PMA/ionomycin-induced NF-kB luciferase reporter, luminescence. hit rate 0.53% among 330,000. AID 435003; in the data active = inhibition above about 50%
# ANO1 block – blocks the mouse calcium-activated chloride channel TMEM16A; normalized B-score (activity score, 25-100; higher = stronger inhibition) at 10 µM; Q8BHY3; AID 588511; HEK293 TMEM16A/YFP iodide influx fluorescence, ionomycin; hit rate 1.2% among 310,000;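 active = ratio plate-corrected score three or more library SD toward inhibition, starting fluorescence score within five deviations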;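 also: score derived from kinetic fluorescence span divided by baseline fluorescence per well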
# KLF5 inh confirm – KLF5 inhibition, confirmation assay. shares compounds with KLF5 inh. DLD-1 KLF5 promoter firefly luciferase reporter, luminescence. inhibition, % at 4 µM. hit rate 79% among 610;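 active = inhibition above a set limit taken from the earlier primary screen, cut at about 63% in these data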;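 also: 0% = DMSO wells and 100% = LY294002 at 200 µM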
# IEC-6 tox trip – rat IEC-6 cytotoxicity, KLF5 inhibitor counter-screen; inhibition, % at 4 µM; hit rate 56% among 610; shares compounds with KLF5 inh; IEC-6 rat intestinal cells, viability luminescence; AID 1905; in the data active = inhibition above about 23%;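 also: cells exposed to compounds for 48 hours before viability read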
# Jurkat NFkB conf – lowers PMA/ionomycin-induced NF-kB signal in Jurkat cells; shares compounds with Jurkat NFkB inh; Jurkat NF-kB luciferase, 16 h; inhibition, % at 4 µM; hit rate 27% among 2,700; AID 435020;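 active = inhibition reaching about 45% at 4 µM in either replicate, limit read from the data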;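 also: plate controls were PMA/ionomycin stimulated DMSO wells for no effect and unstimulated DMSO wells for full effect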
# 697 NFkB conf – lowers PMA/ionomycin-induced NF-kB signal in 697 B cells | shares compounds with 697 NFkB inh | 697 B-cell NF-kB luciferase, 16 h | inhibition, % at 4 µM | hit rate 35% among 2,000; in the data active = inhibition mostly above about 28%, no sharp cut-off; inactive = mostly below about 22%
# * = called active by the depositor; i = inactive; . = no result shown.
SMILES,KLF5 inh,697 NFkB inh,TMEM16A act,aSyn UTR inh,Jurkat NFkB inh,ANO1 block,KLF5 inh confirm,IEC-6 tox trip,Jurkat NFkB conf,others
COC(=O)[C@@H]1[C@@H](C(=O)OC)C2(c3ccccc3-c3ccccc32)N(c2ccc(Cl)cc2)N1C#N,-1,-59,i,16,39,i,.,.,.,
CC(C)c1onc(C(=O)N2CCC3(CC2)OCCO3)c1[N+](=O)[O-],-42,20,i,-4,-3,i,.,.,.,
CCCCN=C[C@]12CCC(O)CC1(O)CCC1[C@@H]2CC[C@]2(C)[C@H](C3C=CC(=O)O3)CCC12O (some centres undefined),106*,-54,i,96*,94*,i,105*,-1,79*,
CC(=O)O[C@@]12CO[C@@H]1C[C@@H](O)[C@@]1(C)C(=O)[C@H](O)C3=C(C)[C@@H](OC(=O)[C@H](O)[C@@H](NC(=O)c4ccccc4)c4ccccc4)C[C@@](O)([C@@H](OC(=O)c4ccccc4)C12)C3(C)C (some centres undefined),76*,-27,i,113*,65*,i,87*,72*,65*,
CCOP(=O)(Cc1cc(C(C)=O)c(C)o1)OCC,-22,19,i,4,2,i,.,.,.,
C[n+]1c(-c2ccccc2)c2cc(N)ccc2c2ccc(N)cc21,108*,58*,i,52,67*,i,86*,-9,62*,697 NFkB conf=54*
O=C1NC(=O)C(=Cc2cc3c(cc2[N+](=O)[O-])OCO3)C(=O)N1,-5,8,i,-2,-1,i,.,.,.,
C/C=C(\C)C(=O)N[C@@H](c1ccccc1)[C@@H](O)C(=O)O[C@H]1C[C@@]2(O)[C@@H](OC(=O)c3ccccc3)C3[C@](C)(C(=O)[C@H](OC(C)=O)C(=C1C)C2(C)C)[C@H](O)C[C@H]1OC[C@@]31OC(C)=O (some centres undefined),64*,2,i,110*,72*,i,86*,71*,73*,
CC(C)CC(NC(=O)CCCNC(=O)CCC(=O)OC1O[C@H]2OC3(C)CC[C@H]4[C@H](C)CCC(C1C)C24OO3)C(=O)O (some centres undefined),82*,8,i,-2,-21,i,82*,20,.,
CC(=O)OC1N=C(c2ccccc2)c2ccccc2NC1=O (centres undefined),-13,10,i,23,3,i,.,.,.,
O=[N+]([O-])c1ccc(N2CCCCC2)c2ncccc12,-10,1,i,-1,17,i,.,.,.,
CC1C(OC(=O)CCC(=O)NC(C)(C)CO)O[C@H]2OC3(C)CC[C@H]4[C@H](C)CCC1C24OO3 (some centres undefined),82*,0,i,4,1,i,85*,23*,.,
CC(=O)OC12COC1CC(O)C1(C)C(=O)C(O)C3=C(C)C(O)CC(O)(C(OC(=O)c4ccccc4)C21)C3(C)C (centres undefined),.,.,i,.,.,.,.,.,.,
Cn1c(=O)cc(OCC(=O)N2CCC3(CC2)OCCO3)c2ccccc21,-35,42*,i,9,15,i,.,.,.,697 NFkB conf=40*
O=C(CCCC1=NS(=O)(=O)c2ccccc2N1)N1CCC2(CC1)OCCO2,-12,3,i,-11,0,i,.,.,.,
C[C@]12CCC3C(CCC4=CC(O)CC[C@@]43/C=N/O)C1(O)CCC2C1=CC(=O)OC1 (some centres undefined),91*,-27,i,113*,95*,i,104*,-10,79*,
